Source: PubChem BioAssay
CYP2C19 act – increases human CYP2C19 enzyme activity; activation factor at 5 µM; 96,000 tested, under 10 active; recombinant CYP2C19, luciferin-H EGE luminescence; active compounds read high; 0 = fully inhibited enzyme, 1 = untreated enzyme; P33261; AID 1025;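 active means activation factor of at least 2 at 5 µM in the primary screen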;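 further: 0 = wells with 2.5 mM tranylcypromine and 1 = vehicle-only wells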
CYP2C19 inhib – human CYP2C19 inhibition; P33261; inhibition, % at 5 µM; CYP2C19 Supersomes, luciferin-H EGE luminescence, 30 min; AID 778; actives 21% (n = 96,000);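 active means CYP2C19 inhibition above a set limit at 5 µM in the primary screen, cut at about 50% in these data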;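 further: plate controls were negative control wells for no effect and 2.5 mM tranylcypromine positive control for full effect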
Cav32 inh – human Cav3.2 channel inhibition, primary screen; B-score at 10 µM; O95180; Cav3.2-expressing cells, Fluo-4 calcium fluorescence FDSS; active compounds read low; actives 4% (n = 100,000); AID 449739;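 active means single-dose well whose peak fluorescence ratio is a statistical outlier from its plate by either plate-standardised score or position-corrected B-score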
Target sequence (O95180 whole entry, looked up): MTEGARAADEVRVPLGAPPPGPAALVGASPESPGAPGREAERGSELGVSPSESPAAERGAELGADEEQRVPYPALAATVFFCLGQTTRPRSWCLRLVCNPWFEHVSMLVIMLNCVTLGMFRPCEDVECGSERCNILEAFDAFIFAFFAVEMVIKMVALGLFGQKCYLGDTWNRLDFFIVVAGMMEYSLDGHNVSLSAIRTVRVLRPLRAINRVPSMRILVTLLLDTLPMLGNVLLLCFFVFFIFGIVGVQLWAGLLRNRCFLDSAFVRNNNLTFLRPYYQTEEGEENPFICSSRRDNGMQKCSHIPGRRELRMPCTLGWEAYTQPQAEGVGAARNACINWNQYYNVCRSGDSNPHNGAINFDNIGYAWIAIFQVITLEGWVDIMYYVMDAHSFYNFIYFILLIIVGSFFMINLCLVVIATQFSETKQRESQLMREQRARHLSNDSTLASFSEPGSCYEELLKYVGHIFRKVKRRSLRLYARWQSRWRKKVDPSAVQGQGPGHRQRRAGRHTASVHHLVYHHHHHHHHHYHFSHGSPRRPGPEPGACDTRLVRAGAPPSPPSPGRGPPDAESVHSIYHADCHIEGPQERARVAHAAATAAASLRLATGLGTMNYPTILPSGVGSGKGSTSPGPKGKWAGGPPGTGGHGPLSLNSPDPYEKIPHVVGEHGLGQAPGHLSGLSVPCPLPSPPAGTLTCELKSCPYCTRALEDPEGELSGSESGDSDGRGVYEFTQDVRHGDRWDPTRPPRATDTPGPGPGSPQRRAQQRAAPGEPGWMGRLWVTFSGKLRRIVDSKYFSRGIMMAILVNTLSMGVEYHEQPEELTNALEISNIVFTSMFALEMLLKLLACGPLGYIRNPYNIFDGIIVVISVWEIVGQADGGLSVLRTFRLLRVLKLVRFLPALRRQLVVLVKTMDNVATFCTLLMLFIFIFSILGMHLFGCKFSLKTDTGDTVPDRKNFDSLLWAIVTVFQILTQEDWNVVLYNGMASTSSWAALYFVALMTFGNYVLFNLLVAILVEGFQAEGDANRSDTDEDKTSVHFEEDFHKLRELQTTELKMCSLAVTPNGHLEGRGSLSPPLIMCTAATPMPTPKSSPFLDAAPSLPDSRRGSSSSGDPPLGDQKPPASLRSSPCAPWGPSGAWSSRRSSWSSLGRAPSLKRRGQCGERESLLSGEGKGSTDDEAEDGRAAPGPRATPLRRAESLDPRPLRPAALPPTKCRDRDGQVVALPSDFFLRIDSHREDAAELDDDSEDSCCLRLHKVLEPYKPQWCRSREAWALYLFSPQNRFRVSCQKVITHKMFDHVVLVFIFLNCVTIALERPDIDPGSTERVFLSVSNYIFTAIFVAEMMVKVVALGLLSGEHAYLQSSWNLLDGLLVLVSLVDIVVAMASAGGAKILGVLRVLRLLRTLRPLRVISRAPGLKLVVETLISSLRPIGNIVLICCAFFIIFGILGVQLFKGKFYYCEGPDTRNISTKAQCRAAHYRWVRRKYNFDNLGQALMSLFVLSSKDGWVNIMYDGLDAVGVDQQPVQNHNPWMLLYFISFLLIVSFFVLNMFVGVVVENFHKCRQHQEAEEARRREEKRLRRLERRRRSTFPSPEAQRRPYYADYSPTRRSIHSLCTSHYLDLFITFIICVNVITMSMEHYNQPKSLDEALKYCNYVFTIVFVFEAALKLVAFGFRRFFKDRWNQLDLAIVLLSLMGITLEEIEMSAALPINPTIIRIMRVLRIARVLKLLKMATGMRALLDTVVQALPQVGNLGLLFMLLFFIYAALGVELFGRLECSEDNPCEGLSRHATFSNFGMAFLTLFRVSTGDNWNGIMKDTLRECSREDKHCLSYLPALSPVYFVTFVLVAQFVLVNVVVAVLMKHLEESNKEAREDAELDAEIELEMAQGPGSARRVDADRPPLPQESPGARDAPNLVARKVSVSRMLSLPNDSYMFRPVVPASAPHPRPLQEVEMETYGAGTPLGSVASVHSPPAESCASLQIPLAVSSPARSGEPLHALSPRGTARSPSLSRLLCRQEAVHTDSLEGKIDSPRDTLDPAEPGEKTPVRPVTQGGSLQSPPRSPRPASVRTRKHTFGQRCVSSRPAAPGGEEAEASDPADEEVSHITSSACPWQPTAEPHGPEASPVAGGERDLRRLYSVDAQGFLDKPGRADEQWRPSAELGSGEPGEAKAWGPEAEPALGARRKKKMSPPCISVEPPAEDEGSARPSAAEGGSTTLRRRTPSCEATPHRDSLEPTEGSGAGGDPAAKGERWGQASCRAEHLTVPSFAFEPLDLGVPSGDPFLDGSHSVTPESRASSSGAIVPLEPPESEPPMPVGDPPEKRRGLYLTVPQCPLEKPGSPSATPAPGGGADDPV
CYP2C9 activ – CYP2C9 (human) activation | P11712 | recombinant CYP2C9, luciferin-H conversion, luminescence; active compounds read high; factor 1 = untreated enzyme, 0 = blocked | activation factor at 5 µM | actives 1.4% (n = 96,000) | AID 1024;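 active means activation factor of 2 or more for CYP2C9 at a 5 µM dose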;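 further: 0 = sulfaphenazole-blocked wells and 1 = vehicle-only wells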
CYP2C9 inhib – inhibitors of human CYP2C9; CYP2C9 Supersomes, luciferin-H conversion, luminescence; inhibition, % at 5 µM; actives 20% (n = 96,000); AID 777;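 active means blocking of liver enzyme CYP2C9 beyond about 50% at 5 µM, limit read from the data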
* marks the source's active call; other numbers are inactive results; . = not tested or not shown. An excerpt weighted towards active compounds, which were near 27% of everything screened.

SMILES | CYP2C19 act | CYP2C19 inhib | Cav32 inh | CYP2C9 activ | CYP2C9 inhib
COc1ccc(C2C3C=CCC(c4cccc(-c5ccc(C)cc5)c4)C3C(=O)N2Cc2ccccc2)cc1Cl (stereo not given) | . | . | 1.3 | . | .
CC(=O)c1cccc(NC(=O)CN2C(=O)C3C4C=CC(C4)C3C2=O)c1 (stereo not given) | 0 | 95* | 0.75 | 0.3 | 72*
COC(=O)c1c(CCl)noc1C(=O)NCC1CCCO1 (stereo not given) | 1 | 5 | 1.3 | 1 | 1
Cc1ccc(C(=O)NNS(=O)(=O)c2ccccc2[N+](=O)[O-])cc1 | . | . | 1.4 | . | .
CCCCNC(=S)NNC(=O)CCn1nc(C)c(Br)c1C | 0.9 | 15 | 0.16 | 1.3 | -27
CCCCN(C(=O)NC(=O)Nc1cccc(C)c1C)S(C)(=O)=O | 1 | 3 | . | 0.8 | 18
CC(C)n1c(SCc2cc(=O)[nH]c3ccccc23)nc2c1c(=O)n(C)c(=O)n2C | 0.9 | 6 | 2.2 | 0.6 | 38
O=C1NCCCC1C(=O)N1CCN(C(=O)C2CCCNC2=O)CC1 (stereo not given) | 1.2 | -17 | . | 1.1 | -10
S=c1[nH]nc(Cc2cccc3ccccc23)n1-c1ccccc1 | 0.5 | 47 | -0.099 | 0.1 | 90*
CC1CCCC(C)N1C(=O)c1cc(F)c(F)cc1Cl (stereo not given) | 0.4 | 59* | 0.23 | 0.9 | 8
Cc1ccc(-n2c(Cn3nc(C(F)F)cc3C(F)F)n[nH]c2=S)cc1 | 0.9 | 12 | 0.029 | 0.9 | 8
CCOC(=O)c1[nH]c(CSc2nnc(-c3ccc(OC)cc3)o2)c(C(=O)OCC)c1C | 0.3 | 73* | -2.4 | 0.2 | 85*
Cc1cc(NC(=O)COC(=O)C2CCCN2C(=O)c2cccs2)no1 (stereo not given) | 1.1 | -12 | 0.28 | 1 | 1
COc1cccc(C(=O)Nc2cc(C)ccc2NC(=O)COc2ccccc2)c1 | 1.1 | -11 | . | 0.9 | 12
COCCNc1nc(-c2cc(C(=O)Nc3ccccc3)on2)cc(C(C)C)n1 | . | . | -2.3 | . | .
COc1ccc(CCNc2nnc(Sc3nnnn3-c3ccccc3)s2)cc1OC | 0.3 | 73* | 0.96 | 0.9 | 8
COc1ccc(OCCSc2nnc(CC(=O)Nc3cccc(Cl)c3Cl)n2C)cc1 | 1.1 | -10 | -4* | 1.1 | -8
COC(=O)c1cc(=O)n(CCc2ccccc2F)c(=Nc2ccc(F)c(Cl)c2)s1 | 0.8 | 15 | -3.5* | 0.6 | 40
COc1ccc(S(=O)(=O)NCCSc2ccc(C)cc2)cc1OC | 0.2 | 82* | -2.2 | 1.2 | -25
O=C(c1ccc(Br)o1)N(c1ccc(Br)cc1)C1C=CS(=O)(=O)C1 (stereo not given) | 0.1 | 86* | -0.052 | 0.4 | 59*
Cc1cccc(OCC(=O)Nc2cc(C)c(C)cc2O)c1 | 0.4 | 56* | -0.46 | 0.7 | 26
COc1ccc(/C=C/c2ccncc2)c2ccccc12 | 0.1 | 88* | -1.8 | 0.5 | 54*
CCN(CC)c1nc(OC)nc(-n2nnc(C(C)=O)c2C)n1 | 1.1 | -6 | 0.32 | 1.1 | -10
C#CCNc1nc(C)nc2c1nnn2Cc1ccccc1F | 0.5 | 52* | -0.14 | 1 | 4
c1ccc(Cn2c(CN3CCCC3)nc3ccccc32)cc1 | 0.4 | 58* | 0.22 | 0.9 | 8
SMILES | CYP2C19 act | CYP2C19 inhib | Cav32 inh | CYP2C9 activ | CYP2C9 inhib
CC(=O)c1n[nH]nc1Nc1nc(C)cc(C)n1 | . | . | 0.12 | . | .
COCCOC(=O)c1c(C)oc2ccc(NS(=O)(=O)c3ccc(C(=O)O)cc3)cc12 | 1 | 0 | -0.028 | 0.9 | 13
COc1ccc(CCNC(=O)C2(C)CCC(=O)N2Cc2ccc3c(c2)OCO3)cc1OC (stereo not given) | 0.5 | 54* | -0.18 | 1 | -1
Cc1ccc(Cl)cc1N1CCN(C(=O)C2(S(=O)(=O)c3ccc(Cl)cc3)CC2)CC1 | 0.2 | 84* | -6.1* | 0.1 | 89*
CC(C)OCCCNC(=O)c1cc2c(s1)CS(=O)(=O)C2 | 0.9 | 7 | 0.036 | 1.1 | -11
CCCC1S/C(=N/N=C/c2ccc(OC)cc2)N(Cc2ccccc2)C1=O (stereo not given) | 1 | 3 | -3.6* | 1 | -1
O=C1CC(NCc2ccncc2)C(=O)N1c1ccc(Cl)cc1 (stereo not given) | 0.1 | 88* | 0.48 | 0.2 | 82*
